Screening data as filed in PubChem.
Hits are enriched below; roughly 1.1% of the tested compounds scored in any of these assays.
CaV13 ICDI inh: Disruptors of the CACNA1D IQ motif to Ca2+-dependent inactivation inhibitor domain association, primary screening, Förster resonance energy transfer in intact living …; HEK cells, CFP/YFP FRET ICDI-IQ, plate reader, 10 min; percent FRET-ratio fall versus neutral wells; AID 743397; actives 0.098% (n = 340,000); inhibition, % at 12.3 µM;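 active = mean replicate inhibition of at least 30% and at least 1% of replicates passing that level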
ABCB6 inh 2: ABCB6 transporter inhibitors, primary screen, K562-ABCB6 cells, flow cytometry, MLPCN library. fluorescence ratio to DMSO, % at 10 µM. AID 602162, 2011. actives 0.19% (n = 360,000). K562-ABCB6 porphyrin accumulation, 1 h; hits give low values;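 active = fluorescence ratio to DMSO below 75%, the collection mean minus 3 SD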;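 note: signal is porphyrin accumulated inside mitochondria; lower ratio means ABCB6 inhibition with less porphyrin fluorescence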
VLA-4 inh: inhibition in human VLA-4 binding assay, primary screen, VLA-4 allosteric modulator project, MLPCN library, flow cytometry, VLA-4 expressing cells. Integrin alpha-4 (Homo sapiens), P13612. ligand binding flow cytometry. inhibition, % (about 7 µM as worked out from the volumes in the protocol). actives 0.2% (n = 330,000); in the data active = inhibition above about 50%
Target sequence (P13612 whole entry, looked up): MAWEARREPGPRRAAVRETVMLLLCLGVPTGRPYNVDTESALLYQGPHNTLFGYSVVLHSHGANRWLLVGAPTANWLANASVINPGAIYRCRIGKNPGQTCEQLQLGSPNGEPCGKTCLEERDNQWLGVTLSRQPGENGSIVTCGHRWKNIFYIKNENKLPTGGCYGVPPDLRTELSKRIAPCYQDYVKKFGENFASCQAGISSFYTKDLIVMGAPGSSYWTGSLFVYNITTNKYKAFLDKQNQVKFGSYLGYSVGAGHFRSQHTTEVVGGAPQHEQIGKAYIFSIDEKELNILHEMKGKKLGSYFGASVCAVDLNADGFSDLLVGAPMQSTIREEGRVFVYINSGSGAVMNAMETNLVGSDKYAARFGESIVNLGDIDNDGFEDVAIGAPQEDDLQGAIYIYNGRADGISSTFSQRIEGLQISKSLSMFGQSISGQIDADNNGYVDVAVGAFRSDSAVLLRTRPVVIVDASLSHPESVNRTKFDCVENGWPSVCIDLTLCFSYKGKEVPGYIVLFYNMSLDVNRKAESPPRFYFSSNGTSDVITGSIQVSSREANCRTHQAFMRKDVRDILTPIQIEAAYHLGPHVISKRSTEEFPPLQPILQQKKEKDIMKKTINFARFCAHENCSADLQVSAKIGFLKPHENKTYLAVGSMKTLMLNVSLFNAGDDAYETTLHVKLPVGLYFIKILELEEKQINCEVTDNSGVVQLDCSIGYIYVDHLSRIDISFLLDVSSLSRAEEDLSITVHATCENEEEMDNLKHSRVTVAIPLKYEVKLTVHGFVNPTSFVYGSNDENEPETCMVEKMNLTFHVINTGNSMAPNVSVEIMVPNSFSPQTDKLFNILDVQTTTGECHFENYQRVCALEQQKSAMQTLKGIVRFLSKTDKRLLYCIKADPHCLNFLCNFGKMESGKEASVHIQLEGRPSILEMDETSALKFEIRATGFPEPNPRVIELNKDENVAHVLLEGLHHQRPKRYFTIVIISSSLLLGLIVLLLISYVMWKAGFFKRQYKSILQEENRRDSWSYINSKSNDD
Granule exo inh: LAMP-1 surface exposure blockers, TALL-104 cells – cell-based, flow cytometry, MLPCN library, primary screen | TALL-104 LAMP-1 surface exposure; cells stimulated with thapsigargin and PMA | inhibition, % at 10 µM | actives 0.66% (n = 360,000);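 active = inhibition above about 55%, limit read from the data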
Hits are given with their value; i = inactive; ? = inconclusive; nt = no result given; + = active, no number.

SMILES	CaV13 ICDI inh	ABCB6 inh 2	VLA-4 inh	Granule exo inh
CC(C)(c1ccccc1)c1ccc(OCC2CO2)cc1 (stereo not given)	i	i	i	56.0
CCN(CC)c1ccc(/C=C2/SC(=O)N(C(C)C)C2=O)o1	i	i	nt	78.3
COc1ccc(CN(C)C(=O)CNC(=O)c2ccc3ccccc3c2)c(OC)c1	i	i	i	i
CCN1/C(=C/c2ccc3cc(C)ccc3[n+]2CC)Sc2cc(C)ccc21	i	i	nt	85.3
O=C(NNC(=O)c1ccncc1)Nc1cccc([N+](=O)[O-])c1	i	i	i	90.1
Cc1ccc2c(c1C)-c1c(ccc(C)c1C)C(=O)C2=O	i	i	nt	105.9
C[C@@H](CC#N)CN1CC[C@H](C(C)(C)C)CCC1=O	33.5	i	i	i
COc1cccc(NC(=O)CN(C)C(=O)CCCNC(=O)c2ccc(Cl)cc2)c1	i	i	i	i
C[C@@H]1CCCCO[C@@H](CN(C)S(=O)(=O)c2cn(C)cn2)[C@@H](C)CN([C@H](C)CO)C(=O)c2cc(NC(=O)Nc3ccc(C(F)(F)F)cc3)ccc2O1	i	i	nt	i
S=C(NC1CCCC1)N1CCN(c2ccc(Cl)cc2)CC1	i	i	i	?
Cc1nc(S/C(=C/c2ccc(-c3ccc(Cl)cc3)o2)C(=O)O)n[nH]1	nt	i	i	69.3
CC1CC(C)(C)CC2(C1)NC(=O)N(CC(=O)N(Cc1ccccc1)c1ccccc1)C2=O (stereo not given)	i	i	i	i
O=C(/C=C\c1ccc(-c2ccccc2)o1)c1ccccc1	i	i	i	86.2
CC(C)Oc1ccccc1C1CC(=O)Nc2cc3c(cc21)OCCO3 (stereo not given)	i	i	i	i
O=C(CCl)Nc1cccc(Oc2cnccn2)c1	i	7.0	i	i
O=c1ccc2cc3c4c(c2o1)CCCN4CCC3	32.1	i	i	i
CCOc1ccc(NC(=O)CN(C)C(=O)CCCNC(=O)c2ccc(Cl)cc2)cc1OCC	32	i	nt	i
COc1cc(CNc2ccc(O)cc2)cc(Br)c1OCc1ccccc1	i	i	i	i
Cc1cc(Cl)c(S(=O)(=O)Nc2ccc3c(c2)OCCO3)cc1OCC(=O)NC1CCCCC1	i	73	i	i
O=c1c(O[C@H]2O[C@@H](CO)[C@H](O)[C@@H](O)[C@@H]2O)c(-c2ccc(O)cc2)oc2cc(O)cc(O)c12	i	i	i	68.3
CCCN1C(=O)c2[nH]nc(-c3ccccc3)c2C1c1ccc(C)cc1 (stereo not given)	i	nt	nt	nt
Cc1ccc(C(=O)/C=C/c2ccc(-c3ccc(C)cc3)o2)cc1	i	i	i	71.5
Cc1ccc(NC(=O)C2C(c3ccccc3)C2(Cl)Cl)c(C)c1 (stereo not given)	nt	i	i	i
CCc1nccn1C(=O)c1cnn2c(C(F)F)cc(-c3ccccc3)nc12	nt	nt	i	nt
O=C(OCC(=O)N1CCC(Cc2ccccc2)CC1)c1ccccc1O	i	i	i	i
SMILES	CaV13 ICDI inh	ABCB6 inh 2	VLA-4 inh	Granule exo inh
Cc1cc(C)nc(N(C#N)CCOc2ccc(Cl)cc2)n1	nt	i	i	76.6
Cc1ccc(-c2nnc(SCC(=O)N(C)C)nc2-c2ccc(C)cc2)cc1	i	i	i	i
O=C1c2ccccc2C(=O)N1OCCCN1C(=O)c2ccccc2S1(=O)=O	i	31.0	nt	i
CC(C)c1ccc(/C=C2\Oc3c(ccc(O)c3CN3CCN(C)CC3)C2=O)cc1	+	i	i	i
CCOc1cnn(-c2cc(Oc3ccc(C)cc3)ncn2)c(=O)c1Cl	i	i	i	i
CC(C)NC(=O)CSCc1cccc(Br)c1	i	i	i	i
C/C(CCc1oc2ccccc2c1-c1ccc(C)o1)=N/O	i	i	i	74
COc1ccc(CCNC(=O)c2cc(S(=O)(=O)N3CCCCC3)c[nH]2)cc1OC	43	i	i	i
Cc1cc(C)cc(N(CC(=O)Nc2cccc(C)c2C)S(=O)(=O)c2c(C)[nH]c(=O)[nH]c2=O)c1	i	i	i	i
COC(=O)[C@]12C[C@H](CC(=O)NCC34CC5CC(CC(C5)C3)C4)C(=O)N(Cc3ccccc3)C1=C[C@H](C(C)(C)C)O[C@@H]2C	i	nt	nt	nt
COc1ccc(-n2c(O)c(Cc3ccccc3)c(=O)n3nc(-c4ccccc4)c(=O)cc23)cc1	i	i	i	i
COc1ccc(C2CC(=O)C(c3cccc(Cl)c3)=CN2Cc2ccccc2)cc1 (stereo not given)	i	nt	nt	nt
CCN(CC)C(=S)SSC(=S)N(CC)CC	i	i	i	64.2
Cc1cc(C(=O)OCC(=O)N2CC(C)OC(C)C2)c(C)n1-c1ccccc1 (stereo not given)	i	i	i	i
CCOC(=O)C1=C(C)NC(C)=C(C(=O)OCC)C1C(=O)OCC(N)=O	i	i	i	i
C/C(CCc1oc2c(Br)cc(Br)cc2c1-c1ccc(C)o1)=N\O	i	i	i	83
C#CCN1C[C@@]2(O)CC[C@@H](O)[C@@H](OC)[C@@H]2[C@@]1(C)[C@H](O)CC=C(C)C	i	nt	nt	nt
CC1=NOC(=O)/C1=C\c1ccc(-c2ccc(Cl)cc2Cl)o1	i	i	nt	96
CC(C)CCN1C(=O)c2cccc3c(N)ccc(c23)C1=O	+	i	i	i
O=C(NCc1ccc(F)cc1)C1CCCN1C(=O)Nc1cccc(F)c1 (stereo not given)	63.7	i	i	i
CC(=O)Oc1ccc(N(C(C)=O)S(=O)(=O)c2ccc(C)cc2C)c2ccccc12	i	i	i	i
CC1(C)CC(Nc2ccc(Nc3ccccc3)cc2)CC(C)(C)N1	i	i	i	82.8
O=C(O)CSCC(=O)N1CCCN(c2nccc(C(F)(F)F)n2)CC1	i	i	i	i
O=Cc1cccnc1SCc1ccccc1	i	i	i	64.4
Cc1ccc(SCc2c(C#N)c3ccccc3n2C)cc1	i	i	i	i
SMILES	CaV13 ICDI inh	ABCB6 inh 2	VLA-4 inh	Granule exo inh
Cc1ccc(NC(=S)NC2CCCCC2)cc1S(=O)(=O)N(C)C	i	i	i	i
COC(=O)[C@@H](NCc1cccc(CN[C@H](C(=O)OC)c2ccccc2)c1)c1ccccc1	i	i	i	65.5
COc1ccc(-c2ccc3[nH]c4c(c3c2)CCN2C[C@@H]([C@H](C)O)[C@@H](N(C)C(=O)Nc3cc(Cl)cc(Cl)c3)C[C@@H]42)cc1	i	i	nt	i
COC(=O)c1ccc(CSc2nc3scc(-c4cccs4)c3c(=O)[nH]2)o1	i	59.0	i	i
Cc1cc(C)c2oc(C(=O)N(Cc3ccccc3)c3ccccn3)cc(=O)c2c1	i	i	i	i
Cc1ccc(NC(=O)CCC(=O)c2cccs2)c(Br)c1	i	i	i	i
CCN1/C(=N\N)c2cccc3cccc1c23	i	i	i	95.3
CCCCN1/C(=C/c2ccc3ccccc3[n+]2CC)Sc2ccccc21	nt	i	nt	73.9
